Screening data: PubChem, National Center for Advancing Translational Sciences (NCATS)
DT40 TDP1 no CPT = qHTS for Inhibitors of human tyrosyl-DNA phosphodiesterase 1 (TDP1): qHTS in cells in absence of CPT. DT40 Tdp1-/- hTDP1 cells, no CPT, ATP luminescence, 48 h. Potency, µM (top dose mostly 46.2 µM), inactives show at the highest dose activity change, negative = growth inhibition, actives largely listed as inhibitors. 420,000 compounds, 15% hits; also: potency is read from the fitted curve at half-maximal effect; nearly all actives have a fitted effect of over 55% in size
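Compound effects on proliferation are scored in DT40 Tdp1-/-;hTDP1 cells in the absence of CPT. ATP levels (CellTiter-Glo luminescence) are recorded after a ≥48 hr, 37 °C incubation.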
IL-1B inflam inh = qHTS for Inhibitors of Inflammasome Signaling: IL-1-beta AlphaLISA Primary Screen. activity change, % at 57.5 µM. THP-1 LPS/ATP IL-1B secretion, AlphaLISA, 16 h; stronger effect = lower value. AID 743279, 2014. 360,000 compounds, 4.7% hits; in the data active = activity change below about -50%; inconclusive = mostly about -30% to -49%
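Secreted IL-1B measured by AlphaLISA bead assay after 16 h compound exposure of THP-1 cells; compounds (final up to 57.5 uM) added 1 h before LPS (250 ng/mL) and ATP (1.25 mM) stimulation; lower signal means less secretion.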
HT1080 IDH1KD tx = qHTS for induction of synthetic lethality in tumor cells producing 2HG: qHTS for the HT-1080-IDH1KD cell line. HT-1080 IDH1 knockdown viability, ATP luminescence, 48 h. Potency, µM (doses to about 46.1 µM), inactives show at the highest dose activity, negative = toxicity, hits mostly cytotoxic. 360,000 compounds, 2% hits;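 also: potency is read from the fitted curve at half-maximal effect; 0% = DMSO wells and -100% = cell-free medium wells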
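Viability of IDH1-knockdown HT-1080 fibrosarcoma cells was assessed by CellTiter-Glo after 48 h at 37 °C with titrated compound; concentration-effect curves were classified by fit quality and response size.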
TDP1 cell CPT = qHTS for Inhibitors of human tyrosyl-DNA phosphodiesterase 1 (TDP1): qHTS in cells in presence of CPT; 420,000 compounds, 12% hits; AID 686979, 2013; Potency, µM (doses to about 46.2 µM), without a hit: at the top dose activity change, negative = growth inhibition, actives largely listed as inhibitors; chicken DT40 Tdp1-/-;hTDP1 cells + 20 nM CPT, ATP luminescence, 48 h; also: potency is read from the fitted curve at half-maximal effect; nearly all actives have a fitted effect of over 55% in size
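Cell growth measured by CellTiter-Glo luminescence after a minimum 48 h, 37 C compound exposure with 20 nM CPT in Tdp1-knockout DT40 cells stably expressing hTDP1, seeded 400/well; qHTS titration format.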
uPA surface inh = qHTS for Inhibitors of Cell Surface uPA Generation; cell surface uPA generation assay, qHTS; Potency, µM (doses to about 38.3 µM), for the others: at the top dose activity change, negative = inhibition, hits mostly inhibitors; 330,000 compounds, 0.31% hits; AID 540303, 2011; active = well fitted inhibition curve with a large enough effect; inconclusive = small, poorly fitted or top-dose-only effect; inactive = no such curve, though single readings can be large or run the other way; tested in mouse RAW 264.7 cells; also: potency is read from the fitted curve at half-maximal effect; nearly all actives have a fitted effect of over 55% in size
HT1080NT lethal = qHTS for induction of synthetic lethality in tumor cells producing 2HG: qHTS for the HT-1080-NT fibrosarcoma cell line; Potency, µM (titrated, usually from 46.1 µM), for inactives: at the top dose activity, negative = less viability, actives largely listed as cytotoxic; AID 686970, 2013; 360,000 compounds, 1.6% hits; HT-1080-NT fibrosarcoma viability, CellTiter-Glo ATP luminescence, 48 h;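 also: NT is the 2HG producing partner of a matched IDH1 knockdown line; potency is read from the fitted curve at half-maximal effect; 0% = DMSO-treated cells and -100% = media-only wells without cells; nearly all actives have a fitted effect of over 55% in size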
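HT-1080-NT; 750 cells/well; 5% FBS RPMI; 48 h compound, 37 degrees C; CellTiter-Glo luminescence; curve fitting and curve-class assignment.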
An asterisk follows results filed as active; ? = inconclusive; . = no result given; ! = not confirmed by another sample. The list is not random: actives were taken first. Their share in the collection is about 19%. Unless noted, calls follow the shape of the dose curve; as a rule, active = well fitted curve in the direction sought with a large enough effect; inconclusive = small, poorly fitted or top-dose-only effect, or another doubt; inactive = no such curve, though single readings can be large; an effect the other way counts as inactive or inconclusive. Unless noted, % is scaled to controls: 0 for no effect and ±100 for the full control effect.

SMILES	DT40 TDP1 no CPT	IL-1B inflam inh	HT1080 IDH1KD tx	TDP1 cell CPT	uPA surface inh	HT1080NT lethal
COc1ccc(/C=C2\CN(Cc3ccccc3)C/C(=C\c3ccc(OC)c(O)c3)C2=O)cc1O	2.1µM*	-99*	2.3µM*	5.2µM*	-18%	?
CCOC(=O)c1ccc(NC(C)=O)c([N+](=O)[O-])c1	-100%	19	18%	26µM*	-1%	16%
CC(C)C1C(=O)N(Cc2cn(CC3CCCCC3)nn2)CCS(=O)(=O)N1Cc1ccc(-c2ccncc2)cc1 (stereo not given)	?	-8	-14%	-30%	.	-26%
O=C(Nc1ccc(O)cc1C(=O)O)c1ccc(NC(=O)c2ccco2)cc1	?	-17	16%	?	16%	-3%
NC(=O)N1c2ccccc2C=Cc2ccccc21	?	31	-9%	?	-26%	?
CC(=O)Nc1cc(-c2cccc(C(=O)NCCN(C)C)c2)cn2c(-c3ccccc3)cnc12	?	-53*	16µM*	?	.	?
O=C(COC(=O)c1cnccn1)Nc1cc(S(=O)(=O)N2CCOCC2)ccc1Cl	-3%	-7	1%	6%	6%	3%
COc1cc(/C=C2\SC(=Nc3ccccc3)NC2=O)cc(Cl)c1O	?	31	?	?	-7%	-28%
COCCNc1ncnc2ccc(-c3ccc(C(=O)N(C)C)cc3)cc12	-2%	.	.	-12%	.	.
COc1ccc(C(=O)Nc2ccc3oc(-c4cccc(Cl)c4)cc(=O)c3c2O)cc1	?	53	?	-28%	-12%	-17%
Cc1ccc(NC(=O)C(C)n2nnc3sc4c(c3c2=O)CCCC4)cc1Cl (stereo not given)	15µM*	.	.	?	.	.
O=C1CCN(CCc2ccccc2)CCN1[C@H](CO)c1ccccc1	-15%	12	2%	-23%	-4%	0%
CC1(C(=O)NS(=O)(=O)C2CC2)CCCN(C(=O)c2c(F)cccc2F)C1 (stereo not given)	4.6µM*	-12	7%	5.2µM*	.	12%
CCCS(=O)(=O)c1nc(S(=O)(=O)c2ccc(C)cc2)c(NCc2ccccc2Cl)s1	-28%	.	.	-30%	.	.
CC(C)(C)OC(=O)C[C@@H]1C/C=C\C[C@@H](CC(=O)N(CCO)Cc2ccccc2)C(=O)NC[C@H](c2ccccc2)OC1=O	?	-6	-13%	12µM*	18%	?
COc1ccc(N2CCN(S(=O)(=O)CCNC(=O)Cc3ccc(Cl)cc3)CC2)cc1	-23%	.	.	3%	.	.
CCN(CC)c1ncnc2c1[nH]c1ccccc12	23µM*	-16	-16%	18µM*	-8%	-19%
CCN1C(=O)[C@H]2[C@H]3CN=C(SC)N3[C@@](Cc3ccccc3)(C(=O)OC)[C@H]2C1=O	10%	4	8%	-5%	-5%	6%
CN(C(=O)CSc1nc2ccccc2o1)C1CCCCC1	29µM*	?	4%	?	10%	5%
CCCC(=O)NC(c1ccc(Cl)cc1)c1ccc2cccnc2c1O (stereo not given)	4.1µM*	108	?	4.1µM*	-10%	?
O=C(Cn1cnc2c(nc3n2CCCCC3)c1=O)Nc1ccc(F)c(Cl)c1	-18%	.	.	-23%	.	.
O=C(CSc1ccc2ccccc2n1)NC1CC1	-21%	-3	11%	-11%	17%	14%
Cc1ccc(CC(=O)NC2CCN(Cc3ccccc3)CC2)cc1	-14%	5	-4%	-8%	7%	-5%
C=CCNC(=O)c1onc(CSc2cc(C)cc(C)c2)c1C(=O)NCC=C	18µM*	-104*	0%	?	-3%	-12%
CCC(C)NCCOCCOc1ccc(Cl)c(C)c1C (stereo not given)	13µM*	-9	21µM*	15µM*	3%	?
SMILES	DT40 TDP1 no CPT	IL-1B inflam inh	HT1080 IDH1KD tx	TDP1 cell CPT	uPA surface inh	HT1080NT lethal
CCCCN(C(=O)c1cccc(S(=O)(=O)N2CCN(Cc3ccccc3)CC2)c1)c1ccccc1	16µM*	-17	?	?	6%	-5%
O=C(Nc1cccc(F)c1)N1CC[C@@]2(CCCN(C(=O)c3ccco3)C2)C1	-7%	.	.	3%	.	.
CS(=O)(=O)Nc1cccc2cccnc12	4.6µM*	46	4%	4.6µM*	-5%	-8%
COc1cccc(C(=O)Nc2cccc(-c3ccc(N4CCOCC4)nn3)c2)c1	?	1	-11%	-18%	10µM*	-9%
CC(C)N(Cc1nc(-c2ccc(Cl)cc2)no1)C(=O)/C=C/c1ccccc1	?	-62*	-9%	?	9%	-2%
CCC(=O)NC(=S)Nc1ccc(NC(=O)COc2ccc(Cl)c(C)c2)cc1	16µM*	2	-13%	13µM*	2%	-7%
COc1cccc(CNC(=O)c2cccc(S(=O)(=O)N3CCN(Cc4ccccc4)CC3)c2)c1	-18%	-8	-3%	-9%	0%	1%
O=C(C[C@H]1C/C=C\C[C@H](NC(=O)OCC2c3ccccc3-c3ccccc32)C(=O)OC[C@@H]2CCCN2C1=O)NCCO	5.8µM*	15	-5%	4.1µM*	-8%	-1%
CCn1c(O)c(N=NC(=O)Cn2ccc(C(F)(F)F)n2)c2ccccc21	?	-22	11%	-27%	0%	18%
COc1ccnc(CSC(N)=Nc2ccc(F)cc2)c1	?	-99*	11%	?	1%	14%
Cc1cccc(N=C2NC(=O)/C(=C\c3cccs3)S2)c1	9.2µM*	-6	-12%	13µM*	-5%	-10%
N#Cc1ncc(-c2ccc3c(c2)OCCOCCOCCOCCOCCO3)nc1C#N	13µM*	22	11%	12µM*	-2%	2%
Cc1occc1C(=O)NCCCCNC(=O)c1ccoc1C	0%	-14	6%	3%	6%	12%
O=C(NCc1ccc2c(c1)OCO2)c1ccc2c(c1)N(Cc1c(F)cccc1Cl)C(=O)c1ccccc1S2	-24%	.	.	-4%	.	.
O=S(=O)(NCCc1ccccc1)c1ccc(Br)cc1	?	0	1%	-3%	3%	6%
Cc1ccc(-c2nc3c4ccccc4n(CC(=O)N4CCN(c5ccccc5F)CC4)c(=O)n3n2)cc1	-12%	.	.	-17%	.	.
Cc1c(C(=O)Nc2cccc(C(F)(F)F)c2)oc2ccc(S(=O)(=O)N3CCC4(CC3)OCCO4)cc12	9.2µM*	.	.	15µM*	.	.
